PubChem BioAssay
Unmarked numbers belong to inactive results. For some assays here: Measured potencies and affinities stand elsewhere. Active and inactive are the calls of the source. Unless noted, no rule for the calls is given here.

Legend:
[1] = antimalarial activity against Dd2 strain (AID 2302;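 active = growth inhibition above 50% at the single 2 µM test dose, taken to imply half-maximal potency below 2 µM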;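 also: 0% = DMSO untreated growth and 100% = chloroquine plus artemisinin killed control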); conditions: P. falciparum Dd2 in RBCs, LDH growth readout, 72 h; at 2 µM; stronger effect = higher value
[2] = human hepatoma cell viability loss – ATP luminescence, cytotoxicity control for P. falciparum antimalarial project, primary screen (AID 2303;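 active = inhibition above 50%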;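 also: 0% = DMSO wells and 100% = digitonin-killed cells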); conditions: HepG2 viability, 24-48 h, at 10 µM, stronger effect = higher value
[3] = biological target: L-lactate dehydrogenase (Plasmodium falciparum (isolate CDC / Honduras)) (UniProt Q27743); assay: PfLDH activity inhibition – cell lysate, 3D7 strain, counter-screen for P. falciparum growth inhibition project (AID 2304);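 also: 0% = vehicle and 100% = reference inhibitor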; conditions: P. falciparum 3D7 crude extract, LDH APAD/NBT absorbance; at 2 µM; stronger effect = higher value
[4] = inhibition of 3D7 malaria parasite growth – strain 3D7 (AID 2306);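 also: 0% = DMSO wells and 100% = chloroquine plus artemisinin control wells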; conditions: P. falciparum 3D7 erythrocytic growth, LDH absorbance, 72 h; at 2 µM; stronger effect = higher value
[5] = biological target: Calcium-dependent protein kinase 1 (Plasmodium falciparum (isolate 3D7)) (UniProt P62344); assay: PfCDPK1 kinase inhibitors, biochemical, TCAMS library (AID 1159585; cut-off not given, nearly all actives have IC50 up to about 0.98 µM;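 also: inhibitors leave more ATP so luminescence rises with inhibition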); conditions: recombinant PfCDPK1, Kinase-Glo ATP depletion luminescence
[6] = biological target: Plasmodium falciparum protein kinase 6 (PK6, PF3D7_1337100) (UniProt Q8IDW1); assay: PfPK6 kinase inhibitors, biochemical, TCAMS library (AID 1159586); conditions: recombinant PfPK6, Kinase-Glo ATP depletion luminescence
[7] = biological target: Protein kinase 7 (PK7), Plasmodium falciparum 3D7 (PF3D7_0213400) (UniProt Q7YTF7); assay: inhibition of Plasmodium PK7 catalytic activity – biochemical, TCAMS antimalarial set, Kinase-Glo luminescence (AID 1159587); conditions: recombinant PfPK7, Kinase-Glo ATP depletion luminescence
[8] = biological target: Calcium-dependent protein kinase 4 (Plasmodium falciparum (isolate 3D7)) (UniProt Q8IBS5); assay: PfCDPK4 kinase inhibitors, biochemical, TCAMS library (AID 1159588; cut-off not given, nearly all actives have IC50 up to about 0.91 µM); conditions: recombinant PfCDPK4, Kinase-Glo ATP depletion luminescence
Sequence of Calcium-dependent protein kinase 4 (Plasmodium falciparum (isolate 3D7)) (Q8IBS5 whole entry, looked up): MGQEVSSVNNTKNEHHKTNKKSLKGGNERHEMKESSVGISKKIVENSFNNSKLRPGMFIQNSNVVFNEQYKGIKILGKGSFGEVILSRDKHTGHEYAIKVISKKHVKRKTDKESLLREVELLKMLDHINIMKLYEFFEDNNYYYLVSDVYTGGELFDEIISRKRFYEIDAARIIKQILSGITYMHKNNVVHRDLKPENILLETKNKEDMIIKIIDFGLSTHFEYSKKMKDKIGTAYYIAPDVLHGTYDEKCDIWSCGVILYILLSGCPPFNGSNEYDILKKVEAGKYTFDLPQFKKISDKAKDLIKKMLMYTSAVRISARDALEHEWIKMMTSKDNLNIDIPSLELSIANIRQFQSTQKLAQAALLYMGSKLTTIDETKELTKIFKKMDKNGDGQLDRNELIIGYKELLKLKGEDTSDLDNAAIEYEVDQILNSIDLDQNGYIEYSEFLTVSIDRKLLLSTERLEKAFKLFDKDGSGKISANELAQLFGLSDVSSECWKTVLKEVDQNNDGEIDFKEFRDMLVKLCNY

Sequence of Plasmodium falciparum protein kinase 6 (PK6, PF3D7_1337100) (Q8IDW1 1-305): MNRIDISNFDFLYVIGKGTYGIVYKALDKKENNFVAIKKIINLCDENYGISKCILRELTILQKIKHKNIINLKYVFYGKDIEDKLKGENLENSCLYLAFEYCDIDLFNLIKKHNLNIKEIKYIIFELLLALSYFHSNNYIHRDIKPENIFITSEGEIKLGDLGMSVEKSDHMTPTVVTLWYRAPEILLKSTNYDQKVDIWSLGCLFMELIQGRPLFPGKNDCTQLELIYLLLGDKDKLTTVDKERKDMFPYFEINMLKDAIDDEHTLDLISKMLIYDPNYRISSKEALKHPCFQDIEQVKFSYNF
Sequence of Calcium-dependent protein kinase 1 (Plasmodium falciparum (isolate 3D7)) (P62344 whole entry, looked up): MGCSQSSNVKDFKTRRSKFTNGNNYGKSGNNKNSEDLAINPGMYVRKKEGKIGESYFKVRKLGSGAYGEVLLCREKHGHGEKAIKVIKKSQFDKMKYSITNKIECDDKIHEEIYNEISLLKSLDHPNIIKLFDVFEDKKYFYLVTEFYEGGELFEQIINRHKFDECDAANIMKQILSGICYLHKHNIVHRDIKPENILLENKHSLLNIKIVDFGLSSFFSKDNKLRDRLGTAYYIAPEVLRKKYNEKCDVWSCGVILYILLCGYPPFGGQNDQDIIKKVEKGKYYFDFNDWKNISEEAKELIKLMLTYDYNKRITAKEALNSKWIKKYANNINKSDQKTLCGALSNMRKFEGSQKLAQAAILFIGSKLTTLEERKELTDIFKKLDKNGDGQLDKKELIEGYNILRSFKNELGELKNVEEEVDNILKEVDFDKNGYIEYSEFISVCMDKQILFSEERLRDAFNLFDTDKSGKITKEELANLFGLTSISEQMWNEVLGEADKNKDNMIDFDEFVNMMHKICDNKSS
Sequence of L-lactate dehydrogenase (Plasmodium falciparum (isolate CDC / Honduras)) (Q27743 whole entry, looked up): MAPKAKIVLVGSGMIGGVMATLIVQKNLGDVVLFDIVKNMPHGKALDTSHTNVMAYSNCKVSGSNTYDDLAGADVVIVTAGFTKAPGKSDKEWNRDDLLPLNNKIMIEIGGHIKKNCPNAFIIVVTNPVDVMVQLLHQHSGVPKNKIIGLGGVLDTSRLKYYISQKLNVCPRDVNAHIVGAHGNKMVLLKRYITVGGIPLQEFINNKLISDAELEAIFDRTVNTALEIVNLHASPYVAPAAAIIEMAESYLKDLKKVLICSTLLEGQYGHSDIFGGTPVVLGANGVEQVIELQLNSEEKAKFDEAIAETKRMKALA
Sequence of Protein kinase 7 (PK7), Plasmodium falciparum 3D7 (PF3D7_0213400) (Q7YTF7 1-343): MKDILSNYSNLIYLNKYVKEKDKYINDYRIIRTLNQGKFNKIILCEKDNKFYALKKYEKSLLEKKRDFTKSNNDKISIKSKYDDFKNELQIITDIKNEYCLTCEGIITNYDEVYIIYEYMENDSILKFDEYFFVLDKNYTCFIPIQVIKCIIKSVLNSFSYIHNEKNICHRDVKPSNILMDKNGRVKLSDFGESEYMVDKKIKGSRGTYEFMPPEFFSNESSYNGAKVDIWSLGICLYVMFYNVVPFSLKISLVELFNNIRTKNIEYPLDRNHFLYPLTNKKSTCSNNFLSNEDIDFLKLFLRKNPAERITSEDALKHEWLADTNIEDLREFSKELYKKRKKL

| SMILES | growth inhibition [1] | inhibition [2] | inhibition [3] [%] | growth inhibition [4] | outcome [5] | outcome [6] | outcome [7] | outcome [8] |
| --- | --- | --- | --- | --- | --- | --- | --- | --- |
| COc1cc(C)nc2ccc(NC(=O)Nc3ccc4nc(C)cc(OC)c4c3)cc12 | 83% (active) | 79% (active) | -7 | 102% (active) | inactive | inactive | inactive | inactive |
| CNc1ccc(CNCc2ccc(-c3ccc(-c4nc5c(C)cccc5[nH]4)s3)cc2)cc1 | 94% (active) | 29% | -5 | 101% (active) | inactive | inactive | inactive | inactive |
| NC(=O)c1cccc(C(=O)Nc2cccc(-c3ccc(-c4nc5ccccc5[nH]4)s3)c2)c1 | 69% (active) | 37% | 1 | 95% (active) | inactive | inactive | inactive | inactive |
| CN(C)CCCNCc1ccc(-c2ccc(CNCCc3ccccc3)cc2)cc1 | 87% (active) | 61% (active) | 0 | 100% (active) | inactive | inactive | inactive | inactive |
| Cc1cc(N2CCCC2)nc(Nc2ccc(NC(=O)COc3ccccc3)cc2)n1 | 86% (active) | 43% | 4 | 101% (active) | inactive | inactive | inactive | inactive |
| Nc1ncnc2nc(-c3ccc(F)cc3)cc(-c3ccc(NC(=O)c4ccccc4)cc3)c12 | 97% (active) | -6% | 0 | 100% (active) | inactive | inactive | inactive | inactive |
| Cc1cc(-c2ccc(NC(=O)N3CCc4cc(Cl)c(N5CCN(C)CC5)cc43)cc2)ccc1C#N | 83% (active) | 100% (active) | -2 | 101% (active) | inactive | inactive | inactive | inactive |
| CCOc1cc(C(=O)NC2CCN(Cc3ccccc3)CC2)ccc1-c1nc2ccc(Cl)cc2[nH]1 | 84% (active) | 10% | -6 | 101% (active) | inactive | inactive | inactive | inactive |
| Cc1nc(-c2ccc(C#N)cc2)sc1C(=O)NCCCCN1CCC(c2ccc3c(c2OCCO)CCCC3)CC1 | 10% | 14% | 6 | 99% (active) | inactive | inactive | inactive | inactive |
| O=C(/C=C/c1ccc(Cl)c(Cl)c1)NCCCCCCN1CCN(C(=O)Nc2cc(F)cc(F)c2)CC1 | -1% | 23% | -1 | 86% (active) | inactive | inactive | inactive | inactive |
| COc1cc(CNC[C@@H](O)[C@H](Cc2ccccc2)NC(=O)c2cc(C3CCCC3)cc(N3CCCCS3(=O)=O)c2)cc(OC)c1 | 96% (active) | 16% | 4 | 98% (active) | inactive | inactive | inactive | inactive |
| CCc1ccccc1N1CCN(CCCC(=O)c2ccc(NC(=O)c3ccc(Cl)cc3)cc2)CC1 | 4% | 17% | 7 | 90% (active) | inactive | inactive | inactive | inactive |
| O=c1cc(NCCCNCc2[nH]c3cc(Cl)cc(Cl)c3c2Cn2cccn2)[nH]c2ccccc12 | 2% | 5% | 1 | 86% (active) | inactive | inactive | inactive | inactive |
| COc1cc(-c2nc(-c3ccccc3)c(-c3ccccc3)[nH]2)ccc1OCCN(C)C | 100% (active) | -8% | 5 | 101% (active) | inactive | inactive | inactive | inactive |
| COc1cc(Nc2ncc3c(C)nc(-c4cc5ccccc5[nH]4)n3n2)cc(OC)c1OC | 65% (active) | 19% | 7 | 91% (active) | inactive | inactive | inactive | inactive |
| COc1ccc(CNCc2ccc(-c3cccc(-c4nc5ccc(F)cc5[nH]4)c3)cc2)cc1 | 94% (active) | 33% | 3 | 102% (active) | inactive | inactive | inactive | inactive |
| O=C(Nc1cc(F)cc(F)c1)N1CCOC(CCN2CCC3(CCc4ccccc43)CC2)(c2ccc(Cl)c(Cl)c2)C1 (stereo not given) | 86% (active) | 32% | 4 | 100% (active) | inactive | inactive | inactive | inactive |
| Oc1cccc(Nc2nc(NCc3ccco3)c3ccccc3n2)c1 | 74% (active) | 9% | 0 | 103% (active) | inactive | inactive | inactive | inactive |
| Cc1ccc(NC(=O)c2ccc(CN3CCCN(Cc4cccc(O)c4)CC3)cc2)cc1F | 31% | 48% | -2 | 97% (active) | inactive | inactive | inactive | inactive |
| CCOc1c(OC)ccc2c1CCN(CCN1CCC(CNC(=O)c3ccc(-c4ccc(C#N)cc4)cc3)CC1)C2 | 61% (active) | 45% | 7 | 92% (active) | inactive | inactive | inactive | inactive |

| SMILES | growth inhibition [1] | inhibition [2] | inhibition [3] [%] | growth inhibition [4] | outcome [5] | outcome [6] | outcome [7] | outcome [8] |
| --- | --- | --- | --- | --- | --- | --- | --- | --- |
| CCC(=O)N(c1ccccc1)C1CCN(CCCC(NC(=O)c2cc(C(F)(F)F)cc(C(F)(F)F)c2)c2ccc(Cl)c(Cl)c2)CC1 (stereo not given) | 57% (active) | 24% | 0 | 96% (active) | inactive | inactive | inactive | inactive |
| COc1ccc2ncc(F)c(CCN3CCC4(CC3)COC(c3cc5c(cn3)OCCO5)=N4)c2n1 | 83% (active) | 79% (active) | 5 | 89% (active) | inactive | inactive | inactive | inactive |
| NC1CCCN(Cc2cccc(-c3ccc(-c4nc5ccccc5[nH]4)cc3)c2)C1 (stereo not given) | 73% (active) | 25% | -6 | 101% (active) | inactive | inactive | inactive | inactive |
| COc1ccc(-c2ccc(NC(=O)c3cccc(F)c3)cc2)cc1CNC(C)C | 14% | 17% | -2 | 97% (active) | inactive | inactive | inactive | inactive |
| CN(N=Cc1ccccc1)C(N)=NCCCC#Cc1cccc(CN2CCCC2)c1 | 3% | 16% | -2 | 89% (active) | inactive | inactive | inactive | inactive |
| Cc1cccc2[nH]c(-c3ccc(-c4cccc(NC(=O)Nc5ccc(F)c(F)c5F)c4)cc3)nc12 | 89% (active) | 40% | 2 | 100% (active) | inactive | inactive | inactive | inactive |
| O=C(/C=C/c1cccc(Cl)c1)N1CCC(C(O)CN2CCC3(CC2)CN(C(=O)/C=C/c2cccc(Cl)c2)c2ccccc23)CC1 (stereo not given) | 38% | 34% | 0 | 91% (active) | inactive | inactive | inactive | inactive |
| COc1ccccc1N1CCN(C(C(=O)NCc2ccc3c(c2)OCO3)c2ccc(C)cc2)CC1 (stereo not given) | 81% (active) | 1% | 2 | 85% (active) | inactive | inactive | inactive | inactive |
| O=C(/C=C/c1ccc(Cl)c(Cl)c1)N1CCC(CCN2CCC(c3c[nH]c4ccncc34)CC2)CC1 | 70% (active) | 13% | 2 | 101% (active) | inactive | inactive | inactive | inactive |
| COc1ccc(C(=O)CCC(=O)N(Cc2ccc(-c3ccc(CNCCc4ccccc4)cn3)cc2)C(C)CN(C)C)cc1F (stereo not given) | 57% (active) | 20% | -4 | 98% (active) | inactive | inactive | inactive | inactive |
| CC(C)n1ncc2c3c(N)nc(N)nc3ccc21 | 6% | 64% (active) | -3 | 98% (active) | inactive | inactive | inactive | inactive |
| O=C(/C=C/c1ccc(Cl)c(Cl)c1)NCCCCCN1CCCC(CCCNC(=O)Nc2ccc(C(F)(F)F)cc2)C1 (stereo not given) | 48% | 58% (active) | -4 | 101% (active) | inactive | inactive | inactive | inactive |
| Cc1ccc(C(C)C)c(Oc2ccc3nc(N)nc(N)c3c2)c1 | 33% | 61% (active) | 2 | 96% (active) | inactive | inactive | inactive | inactive |
| O=c1cc(NCCCNC(c2ccccc2)c2ccc(Cl)c(Cl)c2)[nH]c2ccccc12 (stereo not given) | 94% (active) | 13% | 3 | 89% (active) | inactive | inactive | inactive | inactive |
| CN(C)c1ccc(NC2=NC(C)(C)N=C(N)N2)cc1 | 5% | -1% | -4 | 95% (active) | inactive | inactive | inactive | inactive |
| C=C(C)C1CC=C(CN2CCCC(n3ccc4cc(NC(=O)c5ccco5)ccc43)CC2)CC1 (stereo not given) | 95% (active) | 13% | 1 | 90% (active) | inactive | inactive | inactive | inactive |
| Nc1cccc(CNCc2cccc(-c3cccc(-c4nc5ccc(C(F)(F)F)cc5[nH]4)c3)c2)c1 | 96% (active) | 8% | 1 | 102% (active) | inactive | inactive | inactive | inactive |
| Cn1cncc1C(=O)Nc1cccc(-c2cccc(-c3nc4ccc(C(F)(F)F)cc4[nH]3)c2)c1 | 99% (active) | 38% | 0 | 103% (active) | inactive | inactive | inactive | inactive |
| COc1ccc2nccc([C@@H](O)CN3CCC(NCc4cc5ccc(C#N)cc5[nH]4)CC3)c2c1 | 39% | 31% | 0 | 100% (active) | inactive | inactive | inactive | inactive |
| CCOC(=O)c1c(C)noc1Nc1cccc(C)c1C | -2% | 8% | 2 | 98% (active) | inactive | inactive | inactive | inactive |
